In PubChem BioAssay:
Activity calls are given as the source filed them. Unless noted, the rule behind the calls is not given here.

Experiments:
[1] = resazurin metabolic signal in HepG2 cells – cell-based, resazurin fluorescence, 24 h, PK04 Diversity Set, profiling panel (AID 1172); conditions: HepG2 viability, higher = more signal; note: test concentration not given here
[2] = budding yeast growth changes without added modifier – OD600, strain BY4716, 24 h, basal condition, primary screen (AID 1173); conditions: S. cerevisiae BY4716 growth, OD600, 24 h; higher = more signal, called active from +8 up or from −8 down
[3] = viability profiling in MM1S myeloma cells – cell-based, resazurin fluorescence, basal, 24 h, PK04 Diversity Set, profiling panel (AID 1174); conditions: higher = more signal, called active from +8 up or from −8 down;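 note: MM1S multiple myeloma cell line; test concentration not given here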
[4] = biological target: Dihydroorotate dehydrogenase (quinone), mitochondrial (Plasmodium falciparum (isolate 3D7)) (UniProt Q08210); assay: inhibition of P. falciparum DHODH – biochemical, C-terminal His tag, absorbance 600 nm, primary screen (AID 1175); conditions: PfDHODH enzyme, DCIP absorbance 600 nm; higher = more signal, called active from +8 up or from −8 down;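 note: recombinant parasite enzyme with a five histidine tag at its C terminus; test concentration not given here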
Dihydroorotate dehydrogenase (quinone), mitochondrial (Plasmodium falciparum (isolate 3D7)), sequence (Q08210 whole entry, looked up): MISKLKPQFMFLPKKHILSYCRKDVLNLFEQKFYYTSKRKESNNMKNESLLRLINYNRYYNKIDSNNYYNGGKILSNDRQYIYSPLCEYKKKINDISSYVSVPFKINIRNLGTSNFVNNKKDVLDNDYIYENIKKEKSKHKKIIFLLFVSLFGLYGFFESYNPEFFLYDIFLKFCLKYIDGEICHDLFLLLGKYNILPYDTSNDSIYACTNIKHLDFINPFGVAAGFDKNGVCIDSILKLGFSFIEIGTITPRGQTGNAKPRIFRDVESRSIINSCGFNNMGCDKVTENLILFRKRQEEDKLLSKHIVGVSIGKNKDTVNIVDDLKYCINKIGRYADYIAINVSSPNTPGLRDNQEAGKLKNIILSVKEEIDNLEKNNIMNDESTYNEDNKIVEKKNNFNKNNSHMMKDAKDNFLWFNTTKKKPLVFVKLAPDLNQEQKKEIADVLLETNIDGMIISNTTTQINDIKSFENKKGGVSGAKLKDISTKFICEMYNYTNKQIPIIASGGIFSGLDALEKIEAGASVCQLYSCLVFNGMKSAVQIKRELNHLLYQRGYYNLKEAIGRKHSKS

[5] = inhibition of PAO1 biofilm formation – strain PAO1, LB-PBS medium, absorbance 600 nm, primary screen (AID 1176); note: test concentration not given here; conditions: P. aeruginosa PAO1 growth/biofilm, A600, 12 h; higher = more signal
[6] = growth modulation of vineyard yeast isolate – strain RM11-1a, OD600, basal, 24 h, primary screen (AID 1177);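 note: cultures grown under basal conditions with no added stressor; test concentration not given here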; conditions: S. cerevisiae RM11-1a growth, OD600, 24 h; higher = more signal, called active from +8 up or from −8 down
[7] = growth of efflux-deficient E. coli DRC39 – strain DRC39, OD650, 24 h, E. coli filamentation inducers, primary screen (AID 1178);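 note: growth measured as culture turbidity by optical density at 650 nm; test concentration not given here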; conditions: E. coli DRC39 acrAB, higher = more signal, called active from +8 up or from −8 down
[8] = growth of efflux-deficient E. coli DRC39 – strain DRC39, OD650, 48 h, E. coli filamentation inducers, primary screen (AID 1179);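 note: screen aims at cell division blockers that make cells filament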; conditions: E. coli DRC39 delta-acrAB growth, higher = more signal, called active from +8 up or from −8 down
[9] = viability profiling in RPMI8226 myeloma cells – cell-based, resazurin fluorescence, basal, 24 h, PK04 Diversity Set, profiling panel (AID 1180); conditions: higher = more signal;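 note: RPMI8826 multiple myeloma cell line at 5000 cells per well; test concentration not given here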
[10] = biological target: E3 ubiquitin-protein ligase XIAP (Homo sapiens) (UniProt P98170); assay: small molecules binding XIAP protein – biophysical, small-molecule microarray, fluorescence 635 nm, primary screen (AID 1181); conditions: higher = more signal;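 note: score merges 667 nm emission and signal to noise over triplicate slides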
E3 ubiquitin-protein ligase XIAP (Homo sapiens), sequence (P98170 whole entry, looked up): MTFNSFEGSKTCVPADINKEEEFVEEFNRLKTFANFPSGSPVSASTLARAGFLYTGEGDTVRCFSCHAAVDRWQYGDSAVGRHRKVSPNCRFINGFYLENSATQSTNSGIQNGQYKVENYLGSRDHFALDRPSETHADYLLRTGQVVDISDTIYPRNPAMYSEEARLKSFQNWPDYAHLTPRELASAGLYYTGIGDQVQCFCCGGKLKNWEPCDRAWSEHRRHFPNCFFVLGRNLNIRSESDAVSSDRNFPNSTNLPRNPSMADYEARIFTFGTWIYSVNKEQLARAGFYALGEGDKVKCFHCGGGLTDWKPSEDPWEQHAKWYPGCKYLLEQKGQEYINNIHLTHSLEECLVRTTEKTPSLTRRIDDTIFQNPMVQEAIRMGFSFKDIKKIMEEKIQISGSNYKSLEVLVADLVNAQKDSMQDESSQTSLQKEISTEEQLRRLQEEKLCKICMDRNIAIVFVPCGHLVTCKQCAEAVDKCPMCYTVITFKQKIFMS

Row | Compound | z-score [1] | z-score [2] | z-score [3] | composite z-score [4] | z-score [5] | z-score [6] | z-score [7] | z-score [8] | z-score [9] | composite z-score [10]
1 | C=CCC(OC(C)=O)[C@@H]1[C@@H](N(Cc2cccc3ccccc23)C(=O)c2cccc3ccccc23)c2cc(OCCCO)ccc2N1C(=O)c1ccc2ccccc2c1 (stereo not given in full) | 0.628 | -0.775 (inactive) | 0.62 (inactive) | -0.29 (inactive) | -1.44 (inactive) | -0.646 (inactive) | 0.745 (inactive) | 0.386 (inactive) | -0.0722 | -0.179
2 | COCCOC(=O)N1C(=O)[C@@]2(c3cc(C#CCCO)ccc31)[C@H](C(N)=O)[C@H]1C(=O)O[C@H](c3ccccc3)[C@H](c3ccccc3)N1[C@@H]2c1ccc(OCCO)cc1 | -0.639 | 1.21 (inactive) | -0.479 (inactive) | 0.46 (inactive) | 1.56 (inactive) | 2.16 (inactive) | -0.138 (inactive) | 0.386 (inactive) | -0.621 | 0.409
3 | O=C1C[C@@](C(=O)NCc2ccccc2)(c2ccc([N+](=O)[O-])cc2)[C@@H](c2ccc(CO)cc2I)N1CC12CC3CC(CC(C3)C1)C2 | -1.28 | -0.787 (inactive) | -1.73 (inactive) | -0.0036 (inactive) | 0.593 (inactive) | -0.229 (inactive) | 0.0207 (inactive) | 0.348 (inactive) | -2.62 | -0.227
4 | Cc1cccc([C@H]2C[C@H]3C(I)=C[C@@H]2C(=O)[C@]32CO2)c1 | 0.644 | -10.5 (active) | -0.415 (inactive) | 0.284 (inactive) | 0.531 (inactive) | -0.639 (inactive) | -0.545 (inactive) | -1.15 (inactive) | 0.305 | 0.49
5 | COCCCNC(=O)[C@@]1(Sc2ccc(C)cc2)CC(=O)N(C(C)C)[C@@H]1c1ccc(CO)cc1I | -0.312 | -3.22 (inactive) | -2.35 (inactive) | -0.642 (inactive) | 0.394 (inactive) | -1.82 (inactive) | 0.0841 (inactive) | -0.0194 (inactive) | -1.97 | -0.37
6 | COC(=O)[C@@]1(Cc2ccc(OC)cc2)[C@H]2c3cc(C(=O)N4CCCC4)n(Cc4ccc(S(C)(=O)=O)cc4)c3C[C@H]2CN1C(=O)c1ccccc1 | -0.707 | 0.63 (inactive) | -0.389 (inactive) | -1.16 (inactive) | 0.122 (inactive) | 0.115 (inactive) | -0.867 (inactive) | -0.113 (inactive) | -0.84 | 0.721
7 | CC(C)CNC(=O)[C@@]1(C)c2ccccc2C(=O)N(Cc2cc(C(F)(F)F)cc(C(F)(F)F)c2)[C@H]1c1ccc(CO)cc1 | -0.402 | 0.145 (inactive) | -0.47 (inactive) | 0.24 (inactive) | -0.0933 (inactive) | -0.46 (inactive) | 0.162 (inactive) | 0.644 (inactive) | 0.364 | -0.206
8 | Cc1nc2cc(Br)ccc2c(=O)n1Cc1cccc(O)c1 | 0.674 | -0.496 (inactive) | -1.23 (inactive) | 0.0596 (inactive) | 1.38 (inactive) | 0.0164 (inactive) | 0.381 (inactive) | 0.776 (inactive) | -0.505 | 0.0674
9 | CC(=O)N1CC(C(O)C2C=CC3C(=O)NC(=O)C3N2Nc2ccc(Cl)cc2Cl)c2ccccc21 (stereo not given) | -1.59 | -2.62 (inactive) | -0.731 (inactive) | 0.905 (inactive) | 1.28 (inactive) | 1.82 (inactive) | -0.306 (inactive) | -0.547 (inactive) | -0.94 | 0.277
10 | O=C1C2C=CC(C(O)c3ccc4c(c3)OCO4)N(Nc3ccccc3)C2C(=O)N1c1ccccc1 (stereo not given) | -0.0551 | 0.939 (inactive) | -0.793 (inactive) | 0.0433 (inactive) | 0.338 (inactive) | 0.581 (inactive) | -0.0005 (inactive) | -0.387 (inactive) | -0.827 | -0.0524
11 | COC(=O)C1=CC(CCCO)=CC(c2ccc(CN3CCCC3)cc2)N(Cc2cc3c(cc2Br)OCO3)C=C1C(=O)OC (stereo not given) | 0.3 | 0.0793 (inactive) | -0.119 (inactive) | 0.214 (inactive) | 0.214 (inactive) | 0.73 (inactive) | 0.463 (inactive) | 0.67 (inactive) | -0.0377 | -0.0102
12 | CCCCNC(=O)c1ccc(C#C[Si](C(C)C)(C(C)C)C(C)C)c(OC(C)=O)c1 | 0.236 | -0.152 (inactive) | 0.219 (inactive) | -1.29 (inactive) | -0.623 (inactive) | 0.0679 (inactive) | 0.119 (inactive) | -0.0634 (inactive) | 0.234 | -0.165
13 | COc1ccc(C(O)C2C=CC3C(=O)N(c4ccccc4)C(=O)C3N2Nc2ccccc2)cc1 (stereo not given) | -0.377 | -2.39 (inactive) | -0.582 (inactive) | 0.618 (inactive) | 0.571 (inactive) | -0.0179 (inactive) | -0.519 (inactive) | -0.43 (inactive) | -0.841 | 0.438
14 | CCOC(=O)C1=C[C@@H](c2ccccc2)N(S(=O)(=O)c2ccc(C)cc2)[C@H]1c1ccccc1 | -0.443 | 0.779 (inactive) | -1.38 (inactive) | -0.629 (inactive) | 0.878 (inactive) | 0.398 (inactive) | -0.86 (inactive) | -0.605 (inactive) | -0.549 | 0.125
15 | COCCOC(=O)N1C(=O)[C@@]2(c3cc(C#CCNC(N)=O)ccc31)[C@H](c1ccc(OCCO)cc1)N1[C@H](c3ccccc3)[C@H](c3ccccc3)OC(=O)[C@H]1[C@@H]2C(N)=O | -0.373 | 1.19 (inactive) | 0.421 (inactive) | -0.0174 (inactive) | 0.858 (inactive) | 2.4 (inactive) | 0.146 (inactive) | 0.384 (inactive) | 0.637 | -0.0414
16 | CC(C)CNC(=O)[C@@H]1c2ccccc2C(=O)N(C2CCCCC2)[C@H]1c1ccc(CO)cc1 | 1.12 | -0.664 (inactive) | 1.5 (inactive) | 0.246 (inactive) | 0.292 (inactive) | -1.22 (inactive) | 1.49 (inactive) | 1.59 (inactive) | 1.34 | -0.234
17 | Cc1ccc(C(C)CC(O)C2C=CC3C(=O)N(c4ccccc4)C(=O)C3N2Nc2ccc(C#N)cc2)o1 (stereo not given) | -0.793 | -17.1 (active) | -3.76 (inactive) | -1.79 (inactive) | 0.0616 (inactive) | -20.8 (active) | 0.431 (inactive) | 1.14 (inactive) | -5.62 | 0.0204
18 | CC(C)C(=C=CC[C@@H](O)c1cccc(OCCO)c1)C[C@@H](O)COCc1ccccc1 | 0.564 | -1.91 (inactive) | 0.301 (inactive) | -3.34 (inactive) | 0.424 (inactive) | -2.4 (inactive) | 0.789 (inactive) | 0.633 (inactive) | 0.47 | -0.119
19 | C=C(CCCC)C(=O)CC[C@@H](OC(=O)c1cccnc1)c1ccc(OCCO)cc1 | -0.211 | -2.75 (inactive) | -1.43 (inactive) | -2.9 (inactive) | 0.543 (inactive) | -0.208 (inactive) | -0.566 (inactive) | -0.547 (inactive) | -2.52 | 0.0542
20 | CCCCCCCCCCC(O)C1C=CC2C(=O)N(c3ccccc3)C(=O)C2N1Nc1ccccc1F (stereo not given) | 0.0366 | 0.864 (inactive) | -0.361 (inactive) | 0.742 (inactive) | 0.819 (inactive) | 0.719 (inactive) | -0.717 (inactive) | 0.555 (inactive) | -0.335 | 0.174
21 | Cc1ccccc1C(O)C1C=CC2C(=O)N(c3ccccc3)C(=O)C2N1Nc1ccc([N+](=O)[O-])cc1 (stereo not given) | -0.368 | -0.14 (inactive) | -0.327 (inactive) | 0.718 (inactive) | 1.29 (inactive) | -0.0035 (inactive) | -0.328 (inactive) | -0.316 (inactive) | -0.0045 | 0.167
22 | O=c1cccc(-c2ccco2)o1 | -0.675 | -0.216 (inactive) | 0.0232 (inactive) | -1.85 (inactive) | 0.092 (inactive) | -0.231 (inactive) | -0.644 (inactive) | -0.338 (inactive) | -0.258 | -0.179
23 | Cc1ccc([C@H]2C(C(=O)O)=C[C@@H](C(C)(C)C)N2S(=O)(=O)c2ccc(C)cc2)cc1 | -0.553 | -0.405 (inactive) | -0.648 (inactive) | -0.241 (inactive) | 0.353 (inactive) | -0.0566 (inactive) | -1.36 (inactive) | -0.387 (inactive) | -2.49 | 0.193
24 | CC(C)CNC(=O)[C@@]1(c2ccc([N+](=O)[O-])cc2)CC(=O)N(C2CCCCC2)[C@@H]1c1ccc(CO)cc1 | 0.0751 | -1.68 (inactive) | 1.17 (inactive) | -0.0682 (inactive) | -0.301 (inactive) | -0.377 (inactive) | 0.637 (inactive) | 0.0367 (inactive) | 1.12 | 0.14
25 | COC(=O)C1=CC(CCCO)=CC(C)N(Cc2cccc(OC(F)(F)F)c2)C=C1C(=O)OC (stereo not given) | 0.0252 | -1.78 (inactive) | -0.0934 (inactive) | -2.73 (inactive) | 0.227 (inactive) | 0.0728 (inactive) | 1.38 (inactive) | 1.21 (inactive) | -0.123 | 0.365
